For experiment [1], the target named is Mitogen-activated protein kinase 10 (Mus musculus) (UniProt Q61831). Put plainly: JNK3 AlphaScreen Assay (AID 530).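 Also: kinase came from lysate of stimulated human HepG2 cells; signal reports phosphorylation of biotinylated GST-cJun 1-79 at Ser73 with 10 µM ATP; series mostly up to about 57 µM.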 In short, it runs like this: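 qHTS format: compounds tested as titrations against IL-1beta/TNF-alpha-activated HepG2 lysate JNK3 with biotin-GST-cJun substrate and 10 uM ATP at room temperature. Loss of anti-phospho-cJun AlphaScreen signal indicates inhibition.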
A general note: In Alpha technology, singlet oxygen from a donor bead excites a nearby acceptor bead.

The target of experiment [2] is 3',5'-cyclic-AMP phosphodiesterase 4B (Homo sapiens) (UniProt Q07343). Description: qHTS Assay for Inhibitors of PDE-IV (AID 607; active = well fitted activation curve with a large enough effect in the main read-out, with a control signal flat, not every such curve was filed as active). In short, it runs like this: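 HEK293 ACTOne cells with CNG channel (1000/well), endogenous PDE4; membrane potential dye, compounds up to 22.9 uM final. Fluorescence Ex 535/Em 590; RO 20-1724 (100 uM final) as reference.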
Chain of 3',5'-cyclic-AMP phosphodiesterase 4B (Homo sapiens) (Q07343 whole entry, looked up): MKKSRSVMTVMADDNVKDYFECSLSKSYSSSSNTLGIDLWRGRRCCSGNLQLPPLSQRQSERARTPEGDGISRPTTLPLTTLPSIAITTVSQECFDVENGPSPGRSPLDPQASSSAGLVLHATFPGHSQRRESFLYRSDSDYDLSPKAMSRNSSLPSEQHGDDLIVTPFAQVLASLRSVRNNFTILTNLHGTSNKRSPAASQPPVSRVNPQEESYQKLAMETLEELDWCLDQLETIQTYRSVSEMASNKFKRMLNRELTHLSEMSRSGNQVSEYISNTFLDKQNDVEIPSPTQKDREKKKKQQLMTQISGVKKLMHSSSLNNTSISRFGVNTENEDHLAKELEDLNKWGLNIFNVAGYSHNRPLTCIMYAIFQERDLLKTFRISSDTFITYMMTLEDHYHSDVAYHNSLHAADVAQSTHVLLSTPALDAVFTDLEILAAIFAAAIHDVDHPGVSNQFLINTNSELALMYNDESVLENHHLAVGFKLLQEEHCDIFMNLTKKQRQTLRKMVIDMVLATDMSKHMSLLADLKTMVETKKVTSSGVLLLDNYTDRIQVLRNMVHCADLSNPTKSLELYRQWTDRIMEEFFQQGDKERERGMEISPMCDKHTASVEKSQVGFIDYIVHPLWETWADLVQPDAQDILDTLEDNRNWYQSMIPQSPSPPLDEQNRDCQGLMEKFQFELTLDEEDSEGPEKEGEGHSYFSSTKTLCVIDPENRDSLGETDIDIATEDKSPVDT

The structures appear in SMILES notation. Results filed as inconclusive are left out. Calls of active or inactive are those of the source. Unless noted, calls follow the shape of the dose curve; as a rule, active = well fitted curve in either direction with a large enough effect (not every such curve was filed as active); inconclusive = small, poorly fitted or top-dose-only effect, or another doubt; inactive = flat fitted curve, though single readings scatter.

In the case of `COC(=O)[C@@]1(Cc2ccc(F)cc2)[C@H]2c3cc(C(=O)N(C)C)n(Cc4ccc(S(C)(=O)=O)cc4)c3C[C@H]2CN1C(=O)c1ccccc1`, the compound was classed as inactive in experiment [1] and in experiment [2]. As for `COC(=O)[C@@]1(Cc2ccc(OC)cc2)[C@H]2c3cc(C(=O)N4CCCC4)n(CCc4ccc(O)c(OC)c4)c3C[C@H]2CN1C(=O)c1ccccc1`, the result in experiment [1] and in experiment [2] was inactive. Turning to `COC(=O)[C@H]1C[C@@H]1[C@H](NS(=O)(=O)c1ccc2ccccc2c1)c1ccccc1`, the outcome in experiment [1] was inactive. Consider `Cc1cc(CNC(=O)[C@H](C)[C@@H]2C[C@@]2(C)[C@@H](NC(=O)OCc2ccccc2)c2ccccc2)nn1C`, for which the compound was called inactive in experiment [1] and in experiment [2]. As to `COC(=O)[C@@]1(Cc2ccc(OC)cc2)[C@H]2c3cc(C(=O)N(C)C)n(Cc4ccc(O)c(OC)c4)c3C[C@H]2CN1C(=O)c1ccccc1`, the compound was classed as inactive in experiment [1] and in experiment [2]. Take `O=C(NCc1cccc2ccccc12)[C@H]1C[C@@H]1[C@H](NP(=O)(c1ccccc1)c1ccccc1)c1ccccc1`: the compound was classed as inactive in experiment [1] and in experiment [2].

As for `O=C(NCc1ccccn1)[C@H]1C[C@@H]1[C@H](NP(=O)(c1ccccc1)c1ccccc1)c1ccccc1`, the result in experiment [1] and in experiment [2] was inactive. For `COC(=O)[C@@]1(Cc2ccccc2)[C@H]2c3cc(C(=O)N4CCCC4)n(Cc4ccccc4)c3C[C@H]2CN1C(=O)c1ccccc1`, the result in experiment [1] and in experiment [2] was inactive. Turning to `Cc1ccc(CNC(=O)[C@@H]2C[C@H]2[C@@H](NP(=O)(c2ccccc2)c2ccccc2)c2ccccc2)o1`, the result in experiment [1] and in experiment [2] was inactive.

`COC(=O)[C@@]1(Cc2ccccc2)[C@H]2c3cc(C(=O)N(C)C)n(Cc4ccccc4)c3C[C@H]2CN1C(=O)c1ccccc1`: the call in experiment [1] and in experiment [2] was inactive. As to `CS(=O)(=O)c1ccc(CNC(=O)[C@@H]2C[C@H]2[C@@H](NP(=O)(c2ccccc2)c2ccccc2)c2ccccc2)cc1`, the compound was called inactive in experiment [1] and in experiment [2]. Take `COC(=O)[C@@]1(Cc2ccc(OC)cc2)[C@H]2c3cc(C(=O)N(C)C)n(Cc4ccc(C)o4)c3C[C@H]2CN1C(=O)c1ccccc1`: the outcome in experiment [1] was inactive. In the case of `COC(=O)[C@@]1(Cc2ccc(OC)cc2)[C@H]2c3cc(C(=O)N(C)C)n(Cc4cccc5ccccc45)c3C[C@H]2CN1C(=O)c1ccccc1`, the compound was called inactive in experiment [1] and in experiment [2]. In the case of `Cc1cc(C(=O)N[C@@H](c2ccccc2)[C@]2(C)C[C@H]2[C@@H](C)C(=O)Nc2ccc3ccccc3c2)no1`, the compound was classed as inactive in experiment [1]. Take `Cc1cc(CNC(=O)[C@H](C)[C@H]2C[C@]2(C)[C@H](NC(=O)OCc2ccccc2)c2ccccc2)nn1C`: the call in experiment [1] and in experiment [2] was inactive. With `COC(=O)[C@@]1(Cc2ccc(F)cc2)[C@H]2c3cc(C(=O)N(C)C)n(Cc4nc5ccccc5[nH]4)c3C[C@H]2CN1C(=O)c1ccccc1`, the call in experiment [1] and in experiment [2] was inactive.

As for `CCc1c2c(nc3ccccc13)OC(C)C2` (configuration not stated), the result in experiment [1] and in experiment [2] was inactive.

As for `COC(=O)[C@@]1(Cc2ccccc2)[C@H]2c3cc(C(=O)N4CCCC4)n(CCO)c3C[C@H]2CN1C(=O)c1ccccc1`, the compound was called inactive in experiment [1].

`COC(=O)[C@@]1(Cc2ccc(F)cc2)[C@H]2c3cc(C(=O)N(C)C)n(Cc4ccccn4)c3C[C@H]2CN1C(=O)c1ccccc1`: the call in experiment [1] and in experiment [2] was inactive.

In the case of `COC(=O)[C@@]1(Cc2ccc(F)cc2)[C@H]2c3cc(C(=O)N4CCCC4)n(Cc4ccc(C(F)(F)F)nc4)c3C[C@H]2CN1C(=O)c1ccccc1`, the compound was called inactive in experiment [1] and in experiment [2]. Consider `COC(=O)[C@@]1(Cc2ccc(OC)cc2)[C@H]2c3cc(C(=O)N(C)C)n(Cc4ccc(OC(F)(F)F)cc4)c3C[C@H]2CN1C(=O)c1ccccc1`, for which the outcome in experiment [1] and in experiment [2] was inactive. With `C[C@@H](C(=O)NCC1CC1)[C@H]1C[C@]1(C)[C@H](NC(=O)OCc1ccccc1)c1ccccc1`, the result in experiment [1] and in experiment [2] was inactive. As for `COC(=O)[C@@]1(Cc2ccc(F)cc2)[C@H]2c3cc(C(=O)N4CCCC4)n(Cc4cc(C)n(C)n4)c3C[C@H]2CN1C(=O)c1ccccc1`, the compound was classed as inactive in experiment [1] and in experiment [2]. On to `Nc1ccccc1C#CCCCCO`, for which the result in experiment [1] and in experiment [2] was inactive. Take `COC(=O)[C@H]1C[C@@H]1[C@H](NC(C)=O)c1ccccc1`: the compound was classed as inactive in experiment [1] and in experiment [2]. Take `COC(=O)[C@@]1(Cc2ccccc2)[C@H]2c3cc(C(=O)N(C)C)n(C[C@H](O)CO)c3C[C@H]2CN1C(=O)c1ccccc1`: the result in experiment [1] and in experiment [2] was inactive. In the case of `COC(=O)[C@@]1(Cc2ccc(OC)cc2)[C@H]2c3cc(C(=O)N(C)C)n(Cc4ccc(C(F)(F)F)nc4)c3C[C@H]2CN1C(=O)c1ccccc1`, the compound was classed as inactive in experiment [1] and in experiment [2]. For the compound `C[C@@]1(C(NS(=O)(=O)c2cccc3cccnc23)c2ccc(-c3ccccc3)cc2)C[C@H]1C1CCCCC1` (some centres not stated), the compound was called inactive in experiment [1] and in experiment [2]. Regarding `COC(=O)[C@@]1(Cc2ccc(F)cc2)[C@H]2c3cc(C(=O)N(C)C)n(CCSCCO)c3C[C@H]2CN1C(=O)c1ccccc1`, the call in experiment [1] and in experiment [2] was inactive. For `COC(=O)[C@@]1(Cc2ccc(OC)cc2)[C@H]2c3cc(C(=O)N(C)C)n(CCc4ccc(O)c(OC)c4)c3C[C@H]2CN1C(=O)c1ccccc1`, the result in experiment [1] and in experiment [2] was inactive.

On to `C[C@@H](C(=O)NCc1ccccc1)[C@H]1C[C@]1(C)[C@H](NC(=O)OCc1ccccc1)c1ccccc1`, for which the compound was called inactive in experiment [1] and in experiment [2]. Turning to `COC(=O)[C@@]1(Cc2ccccc2)[C@H]2c3cc(C(=O)N4CCCC4)n(CCSCCO)c3C[C@H]2CN1C(=O)c1ccccc1`, the outcome in experiment [1] and in experiment [2] was inactive. Consider `Cc1ccc(CNC(=O)[C@H](C)[C@@H]2C[C@@]2(C)[C@@H](NC(=O)OCc2ccccc2)c2ccccc2)o1`, for which the compound was called inactive in experiment [1] and in experiment [2]. Regarding `COC(=O)[C@@]1(Cc2ccc(OC)cc2)[C@H]2c3cc(C(=O)N(C)C)n(C[C@H](O)CO)c3C[C@H]2CN1C(=O)c1ccccc1`, the compound was called inactive in experiment [1] and in experiment [2]. Take `COC(=O)[C@@]1(Cc2ccc(OC)cc2)[C@H]2c3cc(C(=O)N(C)C)n(CCF)c3C[C@H]2CN1C(=O)c1ccccc1`: the call in experiment [1] and in experiment [2] was inactive. Turning to `CC(C)c1ccc2c([Si](C)(C)C)c3c(nc2c1)-c1cccc(=O)n1C3`, the outcome in experiment [1] and in experiment [2] was inactive. For `COC(=O)[C@@]1(Cc2ccc(OC)cc2)[C@H]2c3cc(C(=O)N(C)C)n(Cc4c(CO)[nH]cc(C)c4=O)c3C[C@H]2CN1C(=O)c1ccccc1`, the compound was called inactive in experiment [1] and in experiment [2]. As for `Cc1ccc(CNC(=O)[C@H](C)[C@H]2C[C@]2(C)[C@H](NC(=O)OCc2ccccc2)c2ccccc2)o1`, the outcome in experiment [1] and in experiment [2] was inactive. Consider `COC(=O)[C@@]1(Cc2ccccc2)[C@H]2c3cc(C(=O)N(C)C)n(Cc4cc(C)n(C)n4)c3C[C@H]2CN1C(=O)c1ccccc1`, for which the call in experiment [1] and in experiment [2] was inactive. Take `COC(=O)[C@@]1(Cc2ccc(OC)cc2)[C@H]2c3cc(C(=O)N(C)C)n(CCSCCO)c3C[C@H]2CN1C(=O)c1ccccc1`: the compound was classed as inactive in experiment [1] and in experiment [2]. For `COC(=O)[C@H]1C[C@@H]1[C@H](NS(=O)(=O)c1ccccc1)c1ccccc1`, the result in experiment [1] and in experiment [2] was inactive. Consider `COC(=O)[C@@]1(Cc2ccc(F)cc2)[C@H]2c3cc(C(=O)N(C)C)n(CCF)c3C[C@H]2CN1C(=O)c1ccccc1`, for which the call in experiment [1] and in experiment [2] was inactive.

For `C[C@@H](C(=O)NCc1ccccc1)[C@@H]1C[C@@]1(C)[C@@H](NC(=O)OCc1ccccc1)c1ccccc1`, the compound was classed as inactive in experiment [1] and in experiment [2]. Turning to `COC(=O)[C@@]1(Cc2ccccc2)[C@H]2c3cc(C(=O)N(C)C)n(CCSCCO)c3C[C@H]2CN1C(=O)c1ccccc1`, the result in experiment [1] and in experiment [2] was inactive. Consider `COC(=O)[C@@]1(Cc2ccc(F)cc2)[C@H]2c3cc(C(=O)N4CCCC4)n(CCc4ccccn4)c3C[C@H]2CN1C(=O)c1ccccc1`, for which the result in experiment [1] and in experiment [2] was inactive. With `COc1ccc(CNC(=O)[C@H](C)[C@H]2C[C@]2(C)[C@H](NC(=O)OCc2ccccc2)c2ccccc2)cc1OC`, the result in experiment [1] and in experiment [2] was inactive.

For `C[C@@H](C(=O)Nc1ccc2ccccc2c1)[C@@H]1C[C@@]1(C)[C@@H](NS(=O)(=O)c1ccccc1)c1ccccc1`, the compound was classed as inactive in experiment [1] and in experiment [2]. With `O=C(NCC1CC1)[C@@H]1C[C@H]1[C@@H](NP(=O)(c1ccccc1)c1ccccc1)c1ccccc1`, the call in experiment [1] and in experiment [2] was inactive. `COC(=O)[C@@]1(Cc2ccc(OC)cc2)[C@H]2c3cc(C(=O)N(C)C)n(CCc4c[nH]c5ccc(O)cc45)c3C[C@H]2CN1C(=O)c1ccccc1`: the call in experiment [1] and in experiment [2] was inactive. Regarding `COC(=O)[C@@]1(Cc2ccc(OC)cc2)[C@H]2c3cc(C(=O)N4CCCC4)n(Cc4ccc(OC(F)(F)F)cc4)c3C[C@H]2CN1C(=O)c1ccccc1`, the call in experiment [1] and in experiment [2] was inactive. With `CC(=O)OCC1C2CC[C@H]3C(OCc4ccc(F)cc4C(F)(F)F)OC[C@]4(C)[C@H]3C2=C(CN4C(=O)OC(C)(C)C)[C@H](C)C1COC(C)=O` (some centres not stated), the result in experiment [1] and in experiment [2] was inactive. For `C[C@@H](C(=O)Nc1ccc2ccccc2c1)[C@@H]1C[C@@]1(C)[C@@H](NC(=O)c1ccccc1)c1ccccc1`, the call in experiment [1] and in experiment [2] was inactive. `COC(=O)[C@@]1(Cc2ccccc2)[C@@H]2[C@@H](CC(=O)[C@H]2CC(=O)C(=O)N(C)C)CN1C(=O)c1ccccc1`: the call in experiment [1] and in experiment [2] was inactive. Consider `COC(=O)[C@@]1(Cc2ccc(F)cc2)[C@H]2c3cc(C(=O)N4CCCC4)n(CC4CC4)c3C[C@H]2CN1C(=O)c1ccccc1`, for which the result in experiment [1] and in experiment [2] was inactive.

Regarding `COC(=O)[C@@]1(Cc2ccc(OC)cc2)[C@H]2c3cc(C(=O)N4CCCC4)n(CCN4CCOCC4)c3C[C@H]2CN1C(=O)c1ccccc1`, the result in experiment [1] and in experiment [2] was inactive. Regarding `COC(=O)[C@@]1(Cc2ccc(OC)cc2)[C@H]2c3cc(C(=O)N(C)C)n(CCc4ccccn4)c3C[C@H]2CN1C(=O)c1ccccc1`, the call in experiment [1] and in experiment [2] was inactive. Regarding `O=C(NCC1CC1)[C@H]1C[C@@H]1[C@H](NP(=O)(c1ccccc1)c1ccccc1)c1ccccc1`, the call in experiment [1] and in experiment [2] was inactive. With `COC(=O)[C@@]1(Cc2ccc(F)cc2)[C@H]2c3cc(C(=O)N(C)C)n(Cc4ccsc4Br)c3C[C@H]2CN1C(=O)c1ccccc1`, the call in experiment [1] and in experiment [2] was inactive.

The values above are taken from PubChem BioAssay (NCATS).
